Measured values reported in PubChem BioAssay (NCATS).
Records with an inconclusive call do not appear. Entries that show only a call come without a potency. Calls of active or inactive are those of the source. Calls follow the shape of the dose curve; as a rule, active = well fitted inhibition curve with a large enough effect; inconclusive = small, poorly fitted or top-dose-only effect; inactive = flat fitted curve, though single readings scatter.

Biological target: Calcium and integrin-binding protein 1 (Homo sapiens) (UniProt Q99828)
Assay: Primary qHTS for Identification of Calcium Integrin Binding Protein 1 (CIB1) Competitor (AID 1508620);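 also: GST tagged CIB1 binding a fluorescein labelled alphaIIb integrin peptide tracer; top concentration of the series differs between compounds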
Settings: CIB1-GST / FITC-alphaIIb peptide fluorescence polarization; series mostly up to 57.7 µM
Summary of the method: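 CIB1-GST (1 uM final) and compound incubated 15 min at room temperature before adding FITC-alphaIIb peptide tracer (100 nM final). Competition for binding read by fluorescence polarization (ex 480, em 540) after another 15 min at room temperature.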

Chain of Calcium and integrin-binding protein 1 (Homo sapiens) (Q99828 whole entry, looked up): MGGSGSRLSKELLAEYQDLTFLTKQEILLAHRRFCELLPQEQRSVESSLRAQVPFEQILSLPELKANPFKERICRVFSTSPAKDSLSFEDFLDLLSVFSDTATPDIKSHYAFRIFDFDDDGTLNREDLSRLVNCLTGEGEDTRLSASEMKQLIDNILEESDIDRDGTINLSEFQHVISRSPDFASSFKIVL

| Compound | Potency | activity change, negative = inhibition |
| --- | --- | --- |
| COc1cc(O)c(C(=O)O)c(CCc2ccccc2)c1 | inactive | – |
| C[C@@H]1O[C@@H](O[C@H]2[C@H](OC(=O)[C@]34CCC(C)(C)C[C@H]3C3=CCC5[C@@]6(C)CC[C@H](O[C@@H]7O[C@H](CO[C@@H]8OC[C@H](O)[C@H](O)[C@H]8O)[C@@H](O)[C@H](O)[C@H]7O)C(C)(C)C6CC[C@@]5(C)[C@]3(C)C[C@H]4O)OC[C@@H](O)[C@@H]2O)[C@H](O)[C@H](O[C@@H]2OC[C@](O)(CO)[C@H]2O)[C@H]1O[C@@H]1OC[C@H](O)[C@H](O[C@@H]2OC[C@@H](O)[C@H](O)[C@H]2O)[C@H]1O (some centres undefined) | – | 2.98% [at 12.4 µM] (inactive) |
| CC(=O)OC(C)(C)/C=C/C(=O)[C@](C)(O)C1[C@H](O)C[C@@]2(C)[C@@H]3CC=C4[C@@H](C[C@H](O[C@@H]5O[C@H](CO)[C@@H](O)[C@H](O)[C@H]5O)C(=O)C4(C)C)[C@]3(C)C(=O)C[C@]12C (some centres undefined) | inactive | – |
| CC1=CCC2C(C)(C)CCCC2(C)C1CC12OC1C(O)C(CO)=CC2O (centres undefined) | inactive | – |
| O=C1OC(c2ccc(O)cc2)C(O)=C1Cc1ccccc1 (centres undefined) | inactive | – |
| C=C(C)C1Cc2c(ccc3c2OCC(c2ccc(O)cc2O)C3)O1 (centres undefined) | inactive | – |
| COCCN1CCC(C(=O)NO)(S(=O)(=O)c2ccc(Oc3ccc(OC(F)(F)F)cc3)cc2)CC1 | inactive | – |
| CC(CCO)CCC1C2(C)CCCC(C)(C)C2CC[C@@]1(C)O (some centres undefined) | inactive | – |
| C=C1C(=O)O[C@@H]2C[C@]3(C)[C@@H](CCC(C)=O)[C@@H]3C[C@H]12 | inactive | – |
| CN1CCCC1Cc1c[nH]c2ccc(CCS(=O)(=O)c3ccccc3)cc12 (centres undefined) | inactive | – |
| CC(=O)NC1C(OC2CCC3(C)C(CCC4(C)C3CC=C3C5CC(C)(C)CCC5(C(=O)O)C(O)CC34C)C2(C)C)OC(CO)C(O)C1O (centres undefined) | inactive | – |
| CC(=O)O[C@@H]1C[C@@H](C)[C@](O)(CCC2=CC(=O)OC2)[C@@]2(C)CCCC(C)(C)C12 (some centres undefined) | inactive | – |
| CC(=O)N[C@H]1[C@H](O[C@H]2CC[C@]3(C)C4CC=C5[C@@H]6CC(C)(C)CC[C@]6(C(=O)O)[C@H](O)C[C@@]5(C)[C@]4(C)CC[C@H]3C2(C)C)O[C@H](CO)[C@@H](O)[C@@H]1O (some centres undefined) | inactive | – |
| C/C=C(\C)C1C(C)=CC2CCC(OS(=O)(=O)O)C(C)C2C1/C=C/C=C/C(=O)O (centres undefined) | inactive | – |
| CC1(C)CC[C@]2(C(=O)O[C@@H]3O[C@H](CO)[C@@H](O)[C@H](O)[C@H]3O)[C@H](O)C[C@]3(C)C(=CCC4[C@@]5(C)CC[C@H](O[C@@H]6OC[C@@H](O)[C@H](O)[C@H]6O)[C@@](C)(C(=O)O)C5CC[C@]43C)[C@@H]2C1 (some centres undefined) | inactive | – |
| CC1OC(OC2CCC3(C)C(CCC4(C)C3C=CC35OCC6(CCC(C)(C)CC63)CCC45C)C2(C)CO)C(OC2OC(CO)C(O)C(O)C2O)C(O)C1OC1OC(CO)C(O)C(O)C1O (centres undefined) | inactive | – |
| C/C=C/C=C/C(=O)OC1CC/C=C/C(O)C(O)C(CCC)OC1=O (centres undefined) | inactive | – |
| CCC(C)/C=C(C)/C=C/C1=CC2=CC(=O)C(C)(O)C(OC(C)=O)C2CO1 (centres undefined) | inactive | – |
| CC(=O)O[C@@H]1C=C2[C@H](CC[C@@]3(C)[C@@]2(O)CC[C@H]2Cc4c([nH]c5ccccc45)[C@@]23C)O[C@@H]1C(C)(C)O | inactive | – |
| CC1(C)CC[C@]2(C(=O)O)CC[C@]3(C)C(=CCC4[C@@]5(C)CC[C@H](O[C@H]6O[C@H](C(=O)O)[C@@H](O)[C@H](O[C@@H]7O[C@H](CO)[C@H](O)[C@H](O)[C@H]7O)[C@H]6O)C(C)(C)C5CC[C@]43C)[C@@H]2C1 (some centres undefined) | inactive | – |

| Compound | Potency | activity change, negative = inhibition |
| --- | --- | --- |
| C=CCC/C=C/C#CCCCCCCCC[C@H]1C(=O)O[C@H](C)[C@@H]1O | inactive | – |
| C/C=C/C=C/C=C/C(=O)O[C@@H]1C=C(CO)[C@](O)(CO)[C@@]2(C)CCCC(C)(C)[C@H]12 | inactive | – |
| COc1ccc(C2COc3cc(O)ccc3C2)c(O)c1OC (centres undefined) | inactive | – |
| C=C1CC[C@@]2(OC1)O[C@H]1CC3[C@@H]4CC=C5C[C@H](O[C@H]6OC[C@@H](O)C(O)[C@@H]6O[C@@H]6O[C@@H](C)[C@H](O)[C@@H](O[C@@H]7O[C@H](CO)[C@@H](O)[C@H](O)[C@H]7O)[C@H]6O)C[C@@H](O)[C@]5(C)C4CC[C@]3(C)[C@H]1[C@@H]2C (some centres undefined) | inactive | – |
| C=C1CC2C3(C)C(O)CC(=O)C(C)(C)C3C(O)C(OC(C)=O)C2(C)C2C(=O)OC(C)(C(=O)OC)C(=O)C12C (centres undefined) | inactive | – |
| CC(C)=CCc1c(O)cc2oc3cc(C)cc(O)c3c2c1C | inactive | – |
| CC(=O)OC1C(CO)OC(O[C@H]2[C@H](OC(=O)[C@]34CCC(C)(C)C[C@H]3C3=CCC5[C@@]6(C)CC[C@H](O[C@@H]7O[C@H](C(=O)O)[C@@H](O)[C@H](O[C@@H]8OC[C@@H](O)[C@H](O)[C@H]8O)[C@H]7O[C@@H]7O[C@H](CO)[C@H](O)[C@H](O)[C@H]7O)[C@@](C)(C=O)C6CC[C@@]5(C)[C@]3(C)C[C@H]4O)O[C@H](C)[C@H](OC3OC(C)C(OC4OCC(O)C(O)C4O)C(O)C3O)[C@@H]2O)C(O)C1O (some centres undefined) | – | 4.08% [at 12.4 µM] (inactive) |
| CC1(C)CC[C@]2(C(=O)O)CC[C@]3(C)C(=CCC4[C@@]5(C)C[C@@H](O)[C@H](O)[C@@](C)(CO)C5[C@H](O)C[C@]43C)[C@@H]2C1 (some centres undefined) | inactive | – |
| C=C1Cc2c(Cl)cc3[nH]c4c5c3c2[C@@]2(O)[C@@H]1C[C@@H]2C(C)(C)O[C@H]5C1CC[C@@]2(O)[C@@]35O[C@@H]3[C@H]3OC(C)(C)[C@H]3O[C@H]5CC[C@]2(C)[C@@]41C (some centres undefined) | inactive | – |
| COc1cc(C)c(C(=O)OC2C(C)OC(OC3CCC(C)C4C3C=C(C)C3/C(C)=C\CC/C(C)=C/C5(C)C=C(C(=O)O)C(C)CC56OC(=O)/C(=C(\O)C34C)C6=O)C(O)C2O)c(OC)c1 (centres undefined) | inactive | – |
| CC(=O)O[C@@H]1CC2C(C)(C)C(=O)C=C[C@]2(C)C2CC[C@]3(C)C(=CC(=O)[C@@H]3c3ccoc3)[C@@]21C (some centres undefined) | inactive | – |
| C/C(=C\C(=O)C(C)C1CCC2C3=C(CCC21C)C1(C)CCC(=O)C(C)(C)C1(O)CC3)C(C)(C)O (centres undefined) | inactive | – |
| COc1cc(O)cc2c1C(=O)OC(C)CCCCCCC2 (centres undefined) | inactive | – |
| Cc1c(-c2ccc3c(c2)OCO3)oc2ccc(C(O)C(C)O)cc12 (centres undefined) | inactive | – |
| CC(O)C(=O)/C=C/C=C/C(=O)OC1C=C2COC(=O)C2(O)C2(C)CCCC(C)(C)C12 (centres undefined) | inactive | – |
| CCC(C)/C=C(C)/C=C/C1=CC2=C(Cl)C(=O)C(C)(O)C(=O)C2(O)C(OC)O1 (centres undefined) | inactive | – |
| COC(=O)c1[nH]c(=O)c2ccccc2c1-c1ccc[nH]1 | inactive | – |
| COC(=O)[C@H](c1ccccc1Cl)N1CCC2SC(=O)C=C2C1 (some centres undefined) | inactive | – |
| CC(=O)OC12CC(C)C(OC(=O)c3ccccc3)C1/C=C(/C)C(OC(=O)c1ccccc1)CC(=O)C(C)(C)/C=C/C(C)C2=O (centres undefined) | inactive | – |
